Assay outcomes deposited in PubChem BioAssay by The Scripps Research Institute Molecular Screening Center.
The list is not random: actives were taken first. Their share in the collection is about 3.5%.
GPR151 ag – activators of human GPR151, primary screen, cell-based, PathHunter beta-arrestin, luminescence. activation, % at 11.2 µM. 650,000 tested, 1% active. G-protein coupled receptor 151 (Homo sapiens), Q8TDV0. PathHunter beta-arrestin GPR151 cells. AID 1508602, 2020; in the data active = activation above about 4.9%
TEAD-YAP block – TEAD-YAP interaction inhibition, primary screen, TEAD-YAP interaction inhibitor project, luminescence, HEK-TIYL cells. TEAD-Gal4/YAP UAS-luciferase luminescence. AID 1259422, 2018. inhibition, % at 9.12 µM. 640,000 tested, 1.4% active; in the data active = inhibition above about 32%
MITF primary – MITF inhibitors, primary screen, biochemical, AlphaScreen, human | Microphthalmia-associated transcription factor (Homo sapiens), O75030 | AlphaScreen MITF homodimerization, bead proximity signal | inhibition, % at 2.6 µM | 650,000 tested, 0.91% active | AID 1259374, 2018; in the data active = inhibition above about 50%
Target sequence (O75030 whole entry, looked up): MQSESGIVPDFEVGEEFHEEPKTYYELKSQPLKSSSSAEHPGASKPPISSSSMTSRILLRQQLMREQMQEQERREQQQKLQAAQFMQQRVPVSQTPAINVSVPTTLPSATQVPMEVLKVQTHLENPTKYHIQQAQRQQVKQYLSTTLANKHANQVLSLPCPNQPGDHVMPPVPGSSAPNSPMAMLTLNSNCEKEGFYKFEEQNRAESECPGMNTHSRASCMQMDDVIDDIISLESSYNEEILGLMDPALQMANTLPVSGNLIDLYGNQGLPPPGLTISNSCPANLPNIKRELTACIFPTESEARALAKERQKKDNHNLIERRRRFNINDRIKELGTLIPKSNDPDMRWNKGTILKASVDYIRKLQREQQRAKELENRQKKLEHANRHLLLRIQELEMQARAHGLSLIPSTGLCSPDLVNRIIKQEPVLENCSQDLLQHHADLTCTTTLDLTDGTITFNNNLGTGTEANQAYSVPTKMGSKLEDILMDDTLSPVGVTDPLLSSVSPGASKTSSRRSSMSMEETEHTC
FBW7 act – FBW7 E3 ligase activators, primary screen, biochemical, AlphaScreen, human; F-box/WD repeat-containing protein 7 (Homo sapiens), Q969H0; AlphaScreen FBW7–phospho-cyclin E peptide binding, activator screen; normalized activity (activation), % at 26.1 µM; 650,000 tested, 0.13% active; AID 1259310, 2017; in the data active = normalized activity above about 1.9%;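 also: purified mutant Fbw7 with reduced substrate affinity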
GPR151 conf act – GPR151 activators, triplicate retest, confirmation, cell-based, PathHunter beta-arrestin, luminescence; AID 1508609, 2020; 6,700 tested, under 10 active; activation, % at 11.2 µM; GPR151 PathHunter beta-arrestin cells, 90 min; % of EA-reagent control over plate median; shares compounds with GPR151 ag;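 active = mean percent activation across replicates above the confirmation screen cutoff of 4.91%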
GPR119 counter – GPR119 activators in beta-arrestin cells, counter-screen for GPR151 activator project, cell-based, PathHunter beta-arrestin, luminescence, triplicate. shares compounds with GPR151 ag. 90 min; 0 = compound-well median, 100 = enzyme-acceptor control. activation, % at 11.2 µM. 6,700 tested, 0.3% active. AID 1508611, 2020;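 active = mean percent activation in the counterscreen above 29.09%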;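 also: counterscreen on off-target GPR119 to flag nonselective hits from the GPR151 activator screen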
Of the large screens only hits and unclear results are named; the others gave an inactive call (follow-up assays come after a bar, where shown).

CCOC(=O)CSc1cc([N+](=O)[O-])cc2sc(C(=O)OC)c(N)c12	none
Cc1ccc(OCC(=O)NNC(=O)COc2ccccc2C)cc1	none
CN(Cc1ccccc1)Cc1cccnc1	none
COc1ccc(CNS(=O)(=O)c2ccc(F)c(C(=O)Nc3ccc(Br)cc3)c2)cc1	none
Cc1ccc(-c2cc(C(=O)OCC(=O)c3ccc(Cl)c([N+](=O)[O-])c3)c3ccccc3n2)cc1	none
CC(=O)N1N=C(c2ccccc2)CC1c1cn(-c2ccccc2)nc1-c1ccc(C)cc1 (centres undefined)	GPR151 ag 6.0 | GPR151 conf act inactive | GPR119 counter inactive
CCOc1ccc(S(=O)(=O)N2CCOCC2)cc1N	none
COc1ccc(/C=N\NC(=O)c2cnccn2)cc1OCc1ccccc1	GPR151 ag 5.8 | GPR151 conf act inactive | GPR119 counter inactive
COC(=O)C(C)N1C(=O)S/C(=C/c2ccc(Cl)cc2)C1=O (centres undefined)	none
C[C@@H](NC(=O)N[C@H]1C[C@H]2C(=O)N[C@H](CO)C(=O)N2C1)c1ccccc1	GPR151 ag 7.6 | GPR151 conf act inactive | GPR119 counter inactive
O=C(CCC1CCN(C(=O)C2=CCCCC2)CC1)Nc1ccccc1	GPR151 ag 5.3 | GPR151 conf act inactive | GPR119 counter inactive
COc1ccccc1C(NC(=O)c1nccc2ccccc12)c1nccn1C (centres undefined)	GPR151 ag 6.4 | GPR151 conf act inactive | GPR119 counter inactive
CN1CCN(c2ccccc2NC(=O)c2ccc([N+](=O)[O-])o2)CC1	GPR151 ag 5.7 | GPR151 conf act inactive | GPR119 counter inactive
NC(=O)c1cccn1Cc1ccccc1Cl	GPR151 ag 5.2 | GPR151 conf act inactive | GPR119 counter inactive
CCCn1c(=NC(=O)c2ccc(C)cc2)c(C(=O)OCC)cc2c(=O)n3ccccc3nc21	none
COC(=O)C1=C(C)N(c2ccc(C(C)C)cc2)C(=O)/C1=C\c1ccco1	GPR151 ag 6.0 | GPR151 conf act inactive | GPR119 counter inactive
CCC(C)Oc1ccc(C=C2C(=O)NC(=O)NC2=O)cc1Cl (centres undefined)	none
CC(C)Sc1nc2c(c(=O)[nH]1)C(c1cccs1)C1=C(CCCC1=O)N2 (centres undefined)	GPR151 ag 5.2 | GPR151 conf act inactive | GPR119 counter inactive
Cc1c(C(=O)NC(=S)Nc2ncccc2O)cccc1[N+](=O)[O-]	GPR151 ag 5.4 | GPR151 conf act inactive | GPR119 counter inactive
CC(=O)NNC(=O)c1ccc(Cl)cc1	none
COC(=O)c1c(C)oc2c1cc(NS(=O)(=O)c1ccc(C)cc1)c1ccccc12	none
CCN(CCC(=O)Nc1ccc(F)cc1)Cc1ccccc1	none
COc1ccc(-c2nc3n(n2)C(c2ccc(OC)cc2OC)C(C(N)=O)=C(C)N3)cc1 (centres undefined)	GPR151 ag 7.4 | GPR151 conf act inactive | GPR119 counter inactive
COc1ccc(CNCc2ccc3ccccc3c2)cc1OC	GPR151 ag 5.1 | GPR151 conf act inactive | GPR119 counter inactive
Cc1ccc(S(=O)(=O)N(C)C)cc1NC(=S)N1CCC(C(N)=O)CC1	none
O=C(Oc1ccc(-c2ccccc2)cc1)N1CCOCC1	GPR151 ag 5.8 | GPR151 conf act inactive | GPR119 counter inactive
CSc1ccc(CNc2ncc(-c3ccccc3)n2C)cc1	GPR151 ag 7.7 | GPR151 conf act inactive | GPR119 counter inactive
CCCCCn1c(N)c(C#N)c2nc3ccccc3nc21	GPR151 ag 8.2 | GPR151 conf act inactive | GPR119 counter inactive
CCCCC1CCC(C(=O)OCC(=O)NC(=O)Nc2ccc3c(c2)OCCO3)CC1 (centres undefined)	none
CC(=O)NC1C(Oc2cc(C)ccc2C)OC(CO)C(O)C1O (centres undefined)	GPR151 ag 5.8 | GPR151 conf act inactive | GPR119 counter inactive
CCc1cccc(CC)c1NC(=O)CSc1nc2ccc(NC(=O)c3ccccc3Br)cc2s1	none
